The results in this text go back to publication PMC7862700, “An all-to-all approach to the identification of sequence-specific readers for epigenetic DNA modifications on cytosine”.

Test in all cases: DAPPL (digital affinity profiling via proximity ligation, sequencing); 10 mM Tris-HCl pH 7.5, 50 mM NaCl, 1 mM DTT, 4% glycerol, room temperature, 30 min; GST-TFs on glutathione beads, 16-mer random dsDNA library, 0.1% formaldehyde crosslink after washing; high values mean tight binding
Common to all, as to conditions: protein: recombinant; tags: N-terminal GST; dsDNA, one strand shown

The target in one assay is T1, ERF (Homo sapiens, UniProt P50548 1-548).
T1 sequence: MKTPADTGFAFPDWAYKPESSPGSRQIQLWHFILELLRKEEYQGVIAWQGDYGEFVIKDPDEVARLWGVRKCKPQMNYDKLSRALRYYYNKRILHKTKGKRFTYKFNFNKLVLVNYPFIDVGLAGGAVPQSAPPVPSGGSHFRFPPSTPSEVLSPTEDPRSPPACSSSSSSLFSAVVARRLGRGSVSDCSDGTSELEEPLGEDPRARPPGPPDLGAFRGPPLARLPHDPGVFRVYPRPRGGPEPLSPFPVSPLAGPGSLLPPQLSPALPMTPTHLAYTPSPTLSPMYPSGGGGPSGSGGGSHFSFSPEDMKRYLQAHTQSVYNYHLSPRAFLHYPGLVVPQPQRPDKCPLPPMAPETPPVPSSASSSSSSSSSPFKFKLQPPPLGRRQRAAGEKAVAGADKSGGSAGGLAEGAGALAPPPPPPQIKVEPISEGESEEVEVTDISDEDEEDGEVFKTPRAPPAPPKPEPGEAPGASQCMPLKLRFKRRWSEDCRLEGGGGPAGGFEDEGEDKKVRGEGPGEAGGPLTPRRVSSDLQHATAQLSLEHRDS
The method in brief:
(§1)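 Yeast served to express human transcription factors as GST fusions, which were then captured on glutathione beads and labelled with DNA barcodes. Pooled with a tag-only sample, they were incubated with 200 nmole of a 16-mer random double-stranded DNA library for 30 min at room temperature in Tris/NaCl/DTT/glycerol buffer, washed, crosslinked with 0.1% formaldehyde, ligated by proximity, amplified by PCR and sequenced. Dividing each hexamer's read frequency for a factor by its frequency for the tag-only sample gives the binding signal.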

For another assay, the target named is T2, ETV3L (Homo sapiens, UniProt Q6ZN32 1-361).
T2 sequence: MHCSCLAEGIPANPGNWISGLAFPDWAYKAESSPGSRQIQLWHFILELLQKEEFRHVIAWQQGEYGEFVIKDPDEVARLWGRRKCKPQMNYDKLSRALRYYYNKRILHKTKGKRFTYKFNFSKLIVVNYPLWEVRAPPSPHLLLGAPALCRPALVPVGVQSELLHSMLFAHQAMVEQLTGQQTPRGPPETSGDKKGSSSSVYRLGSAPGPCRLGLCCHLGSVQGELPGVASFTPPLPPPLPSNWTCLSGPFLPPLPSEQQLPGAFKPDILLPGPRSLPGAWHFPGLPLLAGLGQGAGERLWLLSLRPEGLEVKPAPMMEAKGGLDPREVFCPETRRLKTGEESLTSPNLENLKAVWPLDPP
The method in brief:
as §1

The next assay addresses T3, ETS2 (Homo sapiens, UniProt P15036 1-469).
T3 sequence: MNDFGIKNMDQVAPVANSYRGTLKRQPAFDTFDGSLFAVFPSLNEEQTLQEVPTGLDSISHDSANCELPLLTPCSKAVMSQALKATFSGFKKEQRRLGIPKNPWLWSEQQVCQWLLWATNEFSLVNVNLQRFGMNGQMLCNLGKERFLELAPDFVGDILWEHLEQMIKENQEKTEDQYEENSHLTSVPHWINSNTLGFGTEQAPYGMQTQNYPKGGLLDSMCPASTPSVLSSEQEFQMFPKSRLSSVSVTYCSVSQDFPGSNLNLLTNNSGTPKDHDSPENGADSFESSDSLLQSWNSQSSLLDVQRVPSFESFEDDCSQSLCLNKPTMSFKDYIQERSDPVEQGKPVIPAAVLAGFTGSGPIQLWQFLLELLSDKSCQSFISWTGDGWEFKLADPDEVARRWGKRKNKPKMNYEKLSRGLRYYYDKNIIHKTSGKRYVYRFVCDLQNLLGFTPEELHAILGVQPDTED
The method in brief:
as §1

The target in another assay is T4, SPDEF (Homo sapiens, UniProt O95238 1-335).
T4 sequence: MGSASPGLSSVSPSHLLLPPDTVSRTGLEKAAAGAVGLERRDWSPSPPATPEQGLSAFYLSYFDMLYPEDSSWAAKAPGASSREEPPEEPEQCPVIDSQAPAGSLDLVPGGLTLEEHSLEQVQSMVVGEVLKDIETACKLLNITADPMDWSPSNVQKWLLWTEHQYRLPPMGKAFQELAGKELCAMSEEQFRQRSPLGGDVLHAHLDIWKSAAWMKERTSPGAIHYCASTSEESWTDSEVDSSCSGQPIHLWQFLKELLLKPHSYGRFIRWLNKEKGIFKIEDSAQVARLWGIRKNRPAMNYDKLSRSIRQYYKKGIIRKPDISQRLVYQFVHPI
The method in brief:
as §1

For another assay, the target named is T5, ETV7 (Homo sapiens, UniProt Q9Y603 1-341).
T5 sequence: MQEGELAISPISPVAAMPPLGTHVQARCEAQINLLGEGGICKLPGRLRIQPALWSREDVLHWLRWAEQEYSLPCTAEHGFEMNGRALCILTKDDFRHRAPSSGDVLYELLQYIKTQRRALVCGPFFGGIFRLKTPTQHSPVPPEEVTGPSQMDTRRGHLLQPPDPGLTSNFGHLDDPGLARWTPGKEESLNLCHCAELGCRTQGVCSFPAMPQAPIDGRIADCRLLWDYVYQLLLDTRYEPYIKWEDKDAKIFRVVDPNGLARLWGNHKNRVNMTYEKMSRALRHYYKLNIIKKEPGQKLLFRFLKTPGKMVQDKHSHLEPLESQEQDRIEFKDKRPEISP
The method in brief: as §1

For the next assay, the target named is T6, ELF5 (Homo sapiens, UniProt Q9UKW6-2 1-255).
T6 sequence: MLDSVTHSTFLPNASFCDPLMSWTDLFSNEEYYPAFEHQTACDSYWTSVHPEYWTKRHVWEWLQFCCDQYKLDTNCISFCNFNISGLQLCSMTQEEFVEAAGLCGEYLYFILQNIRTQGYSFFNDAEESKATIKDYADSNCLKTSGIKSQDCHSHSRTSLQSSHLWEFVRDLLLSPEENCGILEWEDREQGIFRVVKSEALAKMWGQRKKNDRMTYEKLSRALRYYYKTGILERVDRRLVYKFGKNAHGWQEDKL
The method in brief: as §1

Another assay has as its target T7, ETV3 (Homo sapiens, UniProt P41162-2 1-143).
T7 sequence: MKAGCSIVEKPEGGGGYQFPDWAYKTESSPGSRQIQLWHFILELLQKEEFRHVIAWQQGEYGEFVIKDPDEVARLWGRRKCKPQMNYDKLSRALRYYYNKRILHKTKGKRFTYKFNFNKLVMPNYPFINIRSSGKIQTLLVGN
The method in brief:
as §1

Another assay has as its target ETV6 (Homo sapiens, UniProt P41212 1-452). The method in brief: as §1

ETV6, sequence (P41212 whole entry): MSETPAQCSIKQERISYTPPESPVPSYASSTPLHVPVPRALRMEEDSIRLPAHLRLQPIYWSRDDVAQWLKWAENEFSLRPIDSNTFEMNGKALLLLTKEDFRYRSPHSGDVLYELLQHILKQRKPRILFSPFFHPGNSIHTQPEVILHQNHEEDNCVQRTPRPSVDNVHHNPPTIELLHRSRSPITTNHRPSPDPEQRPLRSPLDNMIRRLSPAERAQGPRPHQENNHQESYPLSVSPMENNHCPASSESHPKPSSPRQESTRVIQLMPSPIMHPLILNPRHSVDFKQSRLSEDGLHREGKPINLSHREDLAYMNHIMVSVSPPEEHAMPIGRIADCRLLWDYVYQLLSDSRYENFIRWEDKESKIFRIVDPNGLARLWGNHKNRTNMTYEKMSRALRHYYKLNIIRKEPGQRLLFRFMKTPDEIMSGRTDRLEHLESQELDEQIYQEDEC

For the sequence TACACA, the binding signal with ERF was 1.24 fold enrichment (6-mer frequency, TF over GST control); in the assay with ETV3L, 1.15 fold enrichment (6-mer frequency, TF over GST control); with ETS2, 1.16 fold enrichment (6-mer frequency, TF over GST control); in the assay with SPDEF, 1.27 fold enrichment (6-mer frequency, TF over GST control); with ETV7 it was 1.19 fold enrichment (6-mer frequency, TF over GST control); with ELF5, 1.13 fold enrichment (6-mer frequency, TF over GST control). Also, the binding signal was 1.13 fold enrichment (6-mer frequency, TF over GST control) with ETV3 and 1.21 fold enrichment (6-mer frequency, TF over GST control) with ETV6.

In the case of CGACTT, the binding signal in the assay with ERF was 1.62 fold enrichment (6-mer frequency, TF over GST control); with ETV3L, 1.62 fold enrichment (6-mer frequency, TF over GST control); with ETS2, 1.76 fold enrichment (6-mer frequency, TF over GST control); with SPDEF it was 1.54 fold enrichment (6-mer frequency, TF over GST control); in the assay with ETV7 it was 1.53 fold enrichment (6-mer frequency, TF over GST control); in the assay with ELF5, 1.72 fold enrichment (6-mer frequency, TF over GST control). Further, the binding signal is 1.78 fold enrichment (6-mer frequency, TF over GST control) in the assay with ETV3 and 1.79 fold enrichment (6-mer frequency, TF over GST control) with ETV6.

Regarding TGATTT, the binding signal is 1.17 fold enrichment (6-mer frequency, TF over GST control) with ERF; 1.29 fold enrichment (6-mer frequency, TF over GST control) with ETV3L; 1.28 fold enrichment (6-mer frequency, TF over GST control) with ETS2; 1.21 fold enrichment (6-mer frequency, TF over GST control) with SPDEF; 1.24 fold enrichment (6-mer frequency, TF over GST control) with ETV7; 1.23 fold enrichment (6-mer frequency, TF over GST control) with ELF5. Besides, the binding signal was 1.24 fold enrichment (6-mer frequency, TF over GST control) with ETV3 and 1.23 fold enrichment (6-mer frequency, TF over GST control) in the assay with ETV6.

Turning to ACAACT, the binding signal was 1.4 fold enrichment (6-mer frequency, TF over GST control) in the assay with ERF; 1.36 fold enrichment (6-mer frequency, TF over GST control) with ETV3L; 1.39 fold enrichment (6-mer frequency, TF over GST control) with ETS2; 1.43 fold enrichment (6-mer frequency, TF over GST control) in the assay with SPDEF; 1.14 fold enrichment (6-mer frequency, TF over GST control) with ETV7; 1.36 fold enrichment (6-mer frequency, TF over GST control) with ELF5. Also, the binding signal in the assay with ETV3 was 1.35 fold enrichment (6-mer frequency, TF over GST control); with ETV6 it was 1.34 fold enrichment (6-mer frequency, TF over GST control).

For the sequence TCTGTT, the binding signal in the assay with ERF is 1.43 fold enrichment (6-mer frequency, TF over GST control); with ETV3L it was 1.32 fold enrichment (6-mer frequency, TF over GST control); with ETS2, 1.48 fold enrichment (6-mer frequency, TF over GST control); in the assay with SPDEF, 1.35 fold enrichment (6-mer frequency, TF over GST control); with ETV7 it was 1.46 fold enrichment (6-mer frequency, TF over GST control); with ELF5, 1.4 fold enrichment (6-mer frequency, TF over GST control). The binding signal with ETV3 is 1.25 fold enrichment (6-mer frequency, TF over GST control); with ETV6, 1.35 fold enrichment (6-mer frequency, TF over GST control).

In the case of TTTTTT, the binding signal was 1.18 fold enrichment (6-mer frequency, TF over GST control) with ERF; 1.18 fold enrichment (6-mer frequency, TF over GST control) with ETV3L; 1.09 fold enrichment (6-mer frequency, TF over GST control) with ETS2; 1.22 fold enrichment (6-mer frequency, TF over GST control) with SPDEF; 1.26 fold enrichment (6-mer frequency, TF over GST control) with ETV7; 1.14 fold enrichment (6-mer frequency, TF over GST control) with ELF5. Besides, the binding signal with ETV3 is 1.2 fold enrichment (6-mer frequency, TF over GST control); with ETV6, 1.11 fold enrichment (6-mer frequency, TF over GST control).

In the case of TTCGCG, the binding signal with ERF was 1.23 fold enrichment (6-mer frequency, TF over GST control); with ETV3L, 1.15 fold enrichment (6-mer frequency, TF over GST control); in the assay with ETS2, 1.1 fold enrichment (6-mer frequency, TF over GST control); in the assay with SPDEF, 1.15 fold enrichment (6-mer frequency, TF over GST control); in the assay with ETV7 it was 1.08 fold enrichment (6-mer frequency, TF over GST control); with ELF5, 1.07 fold enrichment (6-mer frequency, TF over GST control). The binding signal in the assay with ETV3 was 1.12 fold enrichment (6-mer frequency, TF over GST control); in the assay with ETV6, 1.17 fold enrichment (6-mer frequency, TF over GST control).
